# The list is not random: actives were taken first. Their share in the collection is about 4.8%.
# DAX1 inh-1 – DAX1 (NR0B1) inhibitors on StAR promoter, primary screen, cell-based, luminescence, SF-1 (NR5A1), full-length DAX-1 | inhibition, % at 6.8 µM | actives 1.1% (n = 370,000) | HEK293T StAR-luciferase reporter, SF-1/DAX-1 repression relief;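 active means inhibition above the mean over all tested compounds plus 3 SD, cut at about 3.6% in these data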;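 further: higher inhibition means more luminescence from relief of DAX-1 repression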
# SMARCA2 act – SMARCA2 (BRM) function activators, primary screen, cell-based, luminescence, high throughput; MG213 cells, MMTV-luciferase reporter, dexamethasone, overnight; activation, % at 9.1 µM; actives 1% (n = 370,000); AID 652017, 2013; in the data active means activation above about 7.8%
# hgDAF12 agonist – H. glycines DAF-12 receptor agonists, primary screen, cell-based, luminescence, HEK293, GAL4 fusion, UAS-luciferase. actives 1.8% (n = 370,000). Nuclear hormone receptor DAF-12 (Heterodera glycines), GAL4 fusion. HEK293 GAL4-hgDAF12 UAS-luciferase reporter, agonist luminescence; normalized to butyrate control. activation, % at 6.8 µM;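 active means activation above a cutoff set at the mean of all screened compounds plus 3 SD, cut at about 10% in these data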
# hcDAF-12 act – H. contortus DAF-12 nuclear receptor activators, primary screen, cell-based, luminescence, HEK293, lit1-tk-luc reporter | HEK293 hcDAF-12 lit1-tk-luc reporter; 0% DMSO, 100% Δ7-dafachronic acid | actives 1.4% (n = 370,000) | activation, % at 6.8 µM;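 active means activation above the mean of all tested compounds plus 3 SD, cut at about 5.5% in these data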
# ssDAF-12 act – S. stercoralis DAF-12 nuclear receptor activators, primary screen, cell-based, luminescence, HEK293, GRIP1 co-expression, lit1-tk-luc. actives 1% (n = 370,000). AID 652126, 2013. activation, % at 6.8 µM. Nuclear hormone receptor DAF-12 (Strongyloides stercoralis). HEK293 ssDAF-12/GRIP1 lit1-tk-luc reporter; % of 3 µM dafachronic acid response;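 active means activation above the mean over all tested compounds plus 3 SD, cut at about 0.9% in these data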
# DAX1 inh-2 – DAX1 (NR0B1) inhibitors, primary screen, cell-based, HEK293, Gal4-DAX1, luciferase luminescence | inhibition, % at 6.75 µM | HEK293 Gal4-DAX1 luciferase reporter | actives 0.99% (n = 340,000) | Nuclear receptor subfamily 0 group B member 1 (Homo sapiens), P51843;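 active means inhibition above the mean over all tested compounds plus 3 SD, cut at about 4.2% in these data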;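 further: inhibition shows as a rise in luminescence from relieved DAX1 repression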
# Target sequence (P51843 207-470 limits assumed): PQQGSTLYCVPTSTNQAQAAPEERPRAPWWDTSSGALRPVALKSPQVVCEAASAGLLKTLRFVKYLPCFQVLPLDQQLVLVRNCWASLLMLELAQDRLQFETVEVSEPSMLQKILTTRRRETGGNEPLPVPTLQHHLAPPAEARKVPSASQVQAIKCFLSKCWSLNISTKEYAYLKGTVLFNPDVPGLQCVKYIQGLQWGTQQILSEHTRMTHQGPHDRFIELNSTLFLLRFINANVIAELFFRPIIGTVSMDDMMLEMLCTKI
# Hits are given with their value; n = inactive; x = no result given.
SMILES,DAX1 inh-1,SMARCA2 act,hgDAF12 agonist,hcDAF-12 act,ssDAF-12 act,DAX1 inh-2
COCCCN1C(=O)[C@H](CC(=O)NCC2CCCCC2)[C@]2(C(=O)OC)CCCCC=C12,n,n,n,n,n,x
Cc1cccc(NC(=O)Nc2nc3ncccn3c2-c2ccc(F)cc2)c1,n,n,n,n,n,x
COc1ccc(/C=N/NC(=O)c2ccc3c(c2)OCO3)cc1,n,n,n,n,n,n
NC(=O)C1(N2CCCCC2)CCN(S(=O)(=O)c2cc(Cl)ccc2Cl)CC1,n,n,n,n,n,4.6
CCc1ccc(Nc2ncc3c(n2)CC(C)CC3=O)cc1 (stereo not given),3.8,n,n,n,n,n
N#Cc1ccsc1NC(=O)COC(=O)c1cc(Br)ccc1O,n,n,n,n,n,6.0
O=C(C(=O)N1CCC(CNC(=O)C2COc3ccccc3O2)CC1)c1cccs1 (stereo not given),n,n,n,n,n,x
O=C(N[C@H](C(=O)N1CCC[C@H]1C(=O)NCCc1ccccc1Cl)c1ccccc1)c1cccs1,n,n,n,n,n,x
O=C(NC1CCCCC1)c1cc2nc3c(c(C(F)(F)F)n2n1)CCCC3,n,n,n,n,n,n
CCSc1n[nH]c(=O)n1C,n,n,n,n,n,x
CCOC(=O)c1sc(NC(=O)COc2ccc3c(c2)OCO3)nc1C,n,n,n,n,n,n
COC(=O)[C@]12C[C@H](CC(=O)NCc3cccc4ccccc34)C(=O)N(Cc3ccc(Cl)cc3Cl)C1=C[C@H](C1CCCC1)O[C@@H]2C,n,n,n,n,n,x
Cc1cc(-c2n[nH]c(=S)o2)c(C)n1-c1ccccc1,4.0,n,n,n,n,x
COC(=O)C1(Cc2ccc(O)cc2)OC(=O)C(O)=C1c1ccc(O)cc1 (stereo not given),n,n,n,n,n,7.4
COc1ccccc1/C=C/C(=O)NCCC1=CCCCC1,n,n,12.1,n,n,n
O=C(N/N=C/c1c[nH]c2ccc(Br)cc12)c1ccccn1,n,n,16,n,n,n
CCc1ccc(-c2nc(SCC(=O)NC3CCS(=O)(=O)C3)n[nH]2)cc1 (stereo not given),3.6,n,n,n,n,n
COc1ccc(C(=O)c2[nH]c(N)c(C(=O)NCCc3c[nH]c4ccccc34)c2-c2ccc(Cl)c(F)c2)cc1,n,n,n,n,n,x
COC(=O)[C@]12C[C@H](CC(=O)NCc3ccc(C)o3)C(=O)N(Cc3ccco3)C1=C[C@H](COCc1ccccc1)O[C@@H]2C,n,n,n,n,n,x
COC(=O)c1ccc(N=NNc2ccccc2)cc1,4.1,n,11,n,n,n
CC(C)CCn1c(CN2CCN(c3cccc(Cl)c3)CC2)nc2c1c(=O)n(C)c(=O)n2C,n,n,13,n,n,n
CCN(CC)C(=O)[C@H]1C[C@@H]2[C@H](C[C@@H](c3ccccc3)[C@H]1C)N(c1ccc(F)cc1)C(=O)N2CCCOc1ccccc1,n,n,n,n,n,x
Cc1cc(C)nc(NC(=O)/C=C/c2ccccc2Cl)n1,n,n,n,n,n,n
COc1ccc(S(=O)(=O)N(C)C[C@@H]2Oc3c(NC(=O)Nc4ccccc4)cccc3C(=O)N([C@@H](C)CO)C[C@H]2C)cc1,x,x,n,n,n,x
COCCn1c(C)cc(/C=C(\C#N)C(=O)OCC(=O)Nc2ccc(S(N)(=O)=O)cc2)c1C,n,n,n,6.4,n,5.0

# Compound activity as filed in PubChem BioAssay.
